Laboratory results: PubChem BioAssay (NCATS)
Inconclusive results are not listed. Active and inactive are the calls of the source. Calls come from the whole dose curve; as a rule, active = well fitted curve in the direction sought with a large enough effect; inconclusive = small, poorly fitted or top-dose-only effect, or another doubt; inactive = no such curve, though single readings can be large; an effect the other way counts as inactive or inconclusive.

Test system: not listed separately
Test: Confirmation and Secondary Assay for Modulators of Hemoglobin Beta Chain Splicing at IVS2 654 locus (AID 910);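 note: per-well total GFP intensity by laser scanning cytometry after 2-day treatment; % of control where 0% means no effect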
Conditions: HeLa EGFP-654 splicing reporter, GFP fluorescence, 48 h; series mostly up to 46.1 µM; activation (splicing correction): at the top concentration
Summary of the method: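 HeLa cells stably carrying EGFP interrupted by mutant beta-globin IVS2-654 intron (CMV-driven) were treated with compound for 2 days at 37C; corrected splicing was scored as total peak GFP intensity per well (488 nm excitation, 500-520 nm emission).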
With `Cc1cnc(NC(=O)C2=C(O)c3ccccc3S(=O)(=O)N2C)s1` the “activation (splicing correction)” value was 0.504% (inactive). With `Nc1ccc(S(=O)(=O)Nc2ccnn2-c2ccccc2)cc1` the “activation (splicing correction)” value was -1.37% (inactive). In the case of `NCCc1ccc(O)c(O)c1`, the Potency is reported as “inactive”. In the case of `CCc1ccc(CCOc2ccc(CC3SC(=O)NC3=O)cc2)nc1` (configuration not stated), the “activation (splicing correction)” value is reported as -7.75% (inactive). In the case of `O=C1CCc2cc(OCCCCc3nnnn3C3CCCCC3)ccc2N1`, the “activation (splicing correction)” value is reported as 5.16% (inactive). With `Cc1oncc1C(=O)Nc1ccc(C(F)(F)F)cc1` the “activation (splicing correction)” value was 0.321% (inactive). In the case of `Cc1ccccc1C(OCCN(C)C)c1ccccc1` (configuration not stated), the “activation (splicing correction)” value is reported as 5.13% (inactive).

Test system: not listed separately
Test: qHTS Assay for Identification of Small Molecule Agonists for Thrombopoietin (TPO) Signaling Pathway (AID 917); note: % is set by controls: 0 for no effect and ±100 for the full control effect
Conditions: TPO signaling pathway reporter cells, agonist qHTS, stimulated with TPO at its EC50; series mostly up to 38.5 µM; activity, positive = activation: at the top concentration
Summary of the method: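 Luciferase reporter (Glycoprotein IIb promoter) in IL-3-deprived Ba/F3 cells carrying human TPO receptor; compounds co-added with 26 pM TPO, incubated 24 h, 37 C. Steadylite luminescence measured after 10 min.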
With `CCOC(=O)C1=C[C@@]2(CC)CCCN3CCc4c(n1c1ccccc41)[C@H]32` the “activity, positive = activation” value was -17.2% (inactive). With `C[C@]12CCC(=O)C=C1CC[C@@H]1[C@@H]2[C@@H](O)C[C@@]2(C)[C@H]1CC[C@]2(O)C(=O)CO` the “activity, positive = activation” value was -18% (inactive). For `CC(C)NCC(O)COc1ccc(COCCOC(C)C)cc1` (configuration not stated), the “activity, positive = activation” value was 11% (inactive). For `Cc1[nH]c(=O)c(C#N)cc1-c1ccncc1`, the “activity, positive = activation” value was 10.7% (inactive). In the case of `CNC[C@H](O)c1cccc(O)c1`, the “activity, positive = activation” value is reported as -7.98% (inactive). In the case of `Cc1cn[nH]c1`, the “activity, positive = activation” value is reported as 8.4% (inactive). In the case of `Nc1nc2ccc(OC(F)(F)F)cc2s1`, the “activity, positive = activation” value is reported as 7.1% (inactive). In the case of `C1COC(NC(C2CC2)C2CC2)=N1`, the “activity, positive = activation” value is reported as -11.4% (inactive). For `CC(C)(Sc1ccc(CCN(CCCCC2CCCCC2)C(=O)NC2CCCCC2)cc1)C(=O)O`, the “activity, positive = activation” value was -12.3% (inactive). For `N[C@@H]1CONC1=O`, the outcome was “inactive”. In the case of `Clc1cccc(Cl)c1NC1=NCCN1`, the “activity, positive = activation” value is reported as -15.5% (inactive). In the case of `Cc1[nH]c(=O)c(C#N)cc1-c1ccc2nccn2c1`, the “activity, positive = activation” value is reported as -12.6% (inactive). For `Nc1nc2c(ncn2COCCO)c(=O)[nH]1`, the “activity, positive = activation” value was -18.7% (inactive).

Test system: not listed separately
Test: Confirmation and Secondary Assay for Modulators of Hemoglobin Beta Chain Splicing at IVS2 705 locus (AID 930);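 note: HeLa cells stably expressing the EGFP-705 splicing reporter; GFP fluorescence per well restored by corrected splicing of the IVS2-705 intron in EGFP; % of control where 0% means no effect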
Conditions: HeLa EGFP-705 splicing reporter, GFP fluorescence, 48 h; series mostly up to 46.1 µM; activation: at the top concentration
Summary of the method: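 Assay measures total GFP intensity per well in HeLa EGFP-705 cells after 2 days with compound; mis-splicing normally truncates EGFP, so fluorescence indicates corrected splicing.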
In the case of `Cc1cnc(NC(=O)C2=C(O)c3ccccc3S(=O)(=O)N2C)s1`, the “activation” value is reported as -0.804% (inactive). In the case of `Nc1ccc(S(=O)(=O)Nc2ccnn2-c2ccccc2)cc1`, the “activation” value is reported as -1.29% (inactive). For `NCCc1ccc(O)c(O)c1`, the Potency was “inactive”. For `CCc1ccc(CCOc2ccc(CC3SC(=O)NC3=O)cc2)nc1` (configuration not stated), the “activation” value was -0.726% (inactive). For `O=C1CCc2cc(OCCCCc3nnnn3C3CCCCC3)ccc2N1`, the “activation” value was 3.26% (inactive). In the case of `Cc1oncc1C(=O)Nc1ccc(C(F)(F)F)cc1`, the “activation” value is reported as 1.11% (inactive). For `Nc1nc2c(ncn2COCCO)c(=O)[nH]1`, the “activation” value was 4.78% (inactive). With `Cc1ccccc1C(OCCN(C)C)c1ccccc1` (configuration not stated) the “activation” value was 0.0483% (inactive).

Target: Muscarinic acetylcholine receptor M1 (Rattus norvegicus) (UniProt P08482)
Sequence (P08482 whole entry, looked up): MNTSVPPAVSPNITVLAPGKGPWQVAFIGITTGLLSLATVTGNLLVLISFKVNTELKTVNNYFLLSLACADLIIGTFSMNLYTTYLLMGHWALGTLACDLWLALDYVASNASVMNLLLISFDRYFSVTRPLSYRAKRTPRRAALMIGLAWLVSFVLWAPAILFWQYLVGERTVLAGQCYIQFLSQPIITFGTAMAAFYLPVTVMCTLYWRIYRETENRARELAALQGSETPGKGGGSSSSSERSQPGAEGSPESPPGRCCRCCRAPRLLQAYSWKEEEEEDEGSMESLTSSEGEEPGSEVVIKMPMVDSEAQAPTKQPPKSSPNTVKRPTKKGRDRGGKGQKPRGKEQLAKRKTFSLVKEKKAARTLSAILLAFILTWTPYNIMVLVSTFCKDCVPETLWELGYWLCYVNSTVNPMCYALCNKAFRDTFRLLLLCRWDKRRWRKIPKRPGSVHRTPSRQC
Test: qHTS Assay for Antagonists of Acetylcholine Muscarinic M1 Receptor: Kinetic Measurement of Intracellular Calcium Response (AID 943); note: nearly all actives have a fitted effect of over 75% in size; note: potency is the fitted concentration of half-maximal effect;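 for activity change, negative = inhibition: Fluo-4 calcium signal as peak divided by basal fluorescence over 4 min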
Conditions: M1-expressing cells, kinetic intracellular calcium fluorescence; series mostly up to 35.3 µM; activity change, negative = inhibition: at the top concentration
Summary of the method: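 Quantitative HTS in CHO-M1 (rat receptor) cells: 10 min compound exposure ahead of 100 nM carbachol, Fluo-4 fluorescence followed 4 min, value expressed as peak-to-basal ratio.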
With `NCCc1ccc(O)c(O)c1` the “activity change, negative = inhibition” value was -35.2% (inactive). In the case of `OC(CN1CCC(Cc2ccc(F)cc2)CC1)c1ccc(Cl)cc1` (configuration not stated), the Potency is reported as 398 nM (active). For `CNC[C@H](O)c1cccc(O)c1`, the “activity change, negative = inhibition” value was -36.3% (inactive). In the case of `C1COC(NC(C2CC2)C2CC2)=N1`, the “activity change, negative = inhibition” value is reported as -38.4% (inactive). In the case of `CC(C)(Sc1ccc(CCN(CCCCC2CCCCC2)C(=O)NC2CCCCC2)cc1)C(=O)O`, the “activity change, negative = inhibition” value is reported as -43.4% (inactive).

Target: Muscarinic acetylcholine receptor M1 (Rattus norvegicus) (UniProt P08482)
Test: qHTS Assay for Antagonists of Acetylcholine Muscarinic M1 Receptor: Measurement of IP-One Response (AID 944); note: nearly all actives have a fitted effect of over 75% in size; note: potency is the fitted concentration of half-maximal effect
Conditions: CHO-M1 cells, IP-One HTRF, antagonist mode; series mostly up to 46.1 µM; activity change, negative = inhibition: at the top concentration
Summary of the method: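 Antagonism was measured as loss of carbachol-driven (EC80) IP1 accumulation in CHO cells carrying rat M1, using a homogeneous IP-One TR-FRET kit read at 620 and 665 nm.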
With `CCOC(=O)C1=C[C@@]2(CC)CCCN3CCc4c(n1c1ccccc41)[C@H]32` the “activity change, negative = inhibition” value was -35.6% (inactive). In the case of `C[C@]12CCC(=O)C=C1CC[C@@H]1[C@@H]2[C@@H](O)C[C@@]2(C)[C@H]1CC[C@]2(O)C(=O)CO`, the “activity change, negative = inhibition” value is reported as -28.7% (inactive). For `Nc1ccc(S(=O)(=O)Nc2ccnn2-c2ccccc2)cc1`, the “activity change, negative = inhibition” value was -26% (inactive). In the case of `NCCc1ccc(O)c(O)c1`, the “activity change, negative = inhibition” value is reported as -46.1% (inactive). In the case of `CC(C)NCC(O)COc1ccc(COCCOC(C)C)cc1` (configuration not stated), the “activity change, negative = inhibition” value is reported as -7.3% (inactive). For `OC(CN1CCC(Cc2ccc(F)cc2)CC1)c1ccc(Cl)cc1` (configuration not stated), the Potency was 7.94 µM (active). For `CNC[C@H](O)c1cccc(O)c1`, the “activity change, negative = inhibition” value was -30.6% (inactive). For `C1COC(NC(C2CC2)C2CC2)=N1`, the “activity change, negative = inhibition” value was -15.4% (inactive). In the case of `CC(C)(Sc1ccc(CCN(CCCCC2CCCCC2)C(=O)NC2CCCCC2)cc1)C(=O)O`, the “activity change, negative = inhibition” value is reported as -29.8% (inactive). With `Cc1[nH]c(=O)c(C#N)cc1-c1ccc2nccn2c1` the “activity change, negative = inhibition” value was -16.1% (inactive).

Target: Pyruvate kinase (Leishmania mexicana) (UniProt Q27686)
Sequence (Q27686 2-499 E452W): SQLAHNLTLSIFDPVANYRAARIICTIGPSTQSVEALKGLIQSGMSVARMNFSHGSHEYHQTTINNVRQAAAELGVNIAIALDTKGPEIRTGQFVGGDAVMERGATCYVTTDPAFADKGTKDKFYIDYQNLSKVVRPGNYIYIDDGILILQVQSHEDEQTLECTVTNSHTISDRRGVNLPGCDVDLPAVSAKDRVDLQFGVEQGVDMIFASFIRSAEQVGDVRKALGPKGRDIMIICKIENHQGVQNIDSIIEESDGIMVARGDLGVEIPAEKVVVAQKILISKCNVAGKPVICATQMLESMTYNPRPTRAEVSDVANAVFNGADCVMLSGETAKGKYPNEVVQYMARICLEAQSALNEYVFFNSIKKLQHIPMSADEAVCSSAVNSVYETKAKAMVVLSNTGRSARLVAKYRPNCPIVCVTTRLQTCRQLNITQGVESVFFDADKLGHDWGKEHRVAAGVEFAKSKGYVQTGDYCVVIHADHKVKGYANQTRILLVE
Test: qHTS Validation Assay for Inhibitors of Leishmania Mexicana Pyruvate Kinase (AID 945);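 note: 0% = DMSO only neutral control wells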
Conditions: purified L. mexicana pyruvate kinase, enzyme activity, E451W mutant enzyme; series mostly up to 57.5 µM; activity change, negative = inhibition: at the top concentration
Summary of the method: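 Pyruvate kinase activity of E451W LmPYK (0.2 nM) was followed as ATP output after 1 h at room temperature with 0.5 mM PEP and 0.1 mM ADP, detected by PKLight luminescence.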
For `CCOC(=O)C1=C[C@@]2(CC)CCCN3CCc4c(n1c1ccccc41)[C@H]32`, the “activity change, negative = inhibition” value was 3.02% (inactive). For `Cc1cnc(NC(=O)C2=C(O)c3ccccc3S(=O)(=O)N2C)s1`, the “activity change, negative = inhibition” value was -13.8% (inactive). With `C[C@]12CCC(=O)C=C1CC[C@@H]1[C@@H]2[C@@H](O)C[C@@]2(C)[C@H]1CC[C@]2(O)C(=O)CO` the “activity change, negative = inhibition” value was -11.9% (inactive). With `Nc1ccc(S(=O)(=O)Nc2ccnn2-c2ccccc2)cc1` the “activity change, negative = inhibition” value was -5.41% (inactive). For `NCCc1ccc(O)c(O)c1`, the “activity change, negative = inhibition” value was 6.45% (inactive). In the case of `NC[C@H](O)c1ccc(O)c(O)c1`, the outcome is reported as “inactive”. In the case of `CC(C)NCC(O)COc1ccc(COCCOC(C)C)cc1` (configuration not stated), the “activity change, negative = inhibition” value is reported as -8.16% (inactive). In the case of `Cc1[nH]c(=O)c(C#N)cc1-c1ccncc1`, the “activity change, negative = inhibition” value is reported as 7.67% (inactive). In the case of `OC(CN1CCC(Cc2ccc(F)cc2)CC1)c1ccc(Cl)cc1` (configuration not stated), the “activity change, negative = inhibition” value is reported as -2.96% (inactive). With `CNC[C@H](O)c1cccc(O)c1` the “activity change, negative = inhibition” value was -4.75% (inactive). With `Cc1cn[nH]c1` the “activity change, negative = inhibition” value was 4.15% (inactive). In the case of `C1COC(NC(C2CC2)C2CC2)=N1`, the “activity change, negative = inhibition” value is reported as 6.25% (inactive). In the case of `CC(C)(Sc1ccc(CCN(CCCCC2CCCCC2)C(=O)NC2CCCCC2)cc1)C(=O)O`, the “activity change, negative = inhibition” value is reported as 16.9% (inactive). With `N[C@@H]1CONC1=O` the outcome was “inactive”. For `O=C1CCc2cc(OCCCCc3nnnn3C3CCCCC3)ccc2N1`, the “activity change, negative = inhibition” value was 3.34% (inactive). In the case of `Clc1cccc(Cl)c1NC1=NCCN1`, the “activity change, negative = inhibition” value is reported as 3.5% (inactive). With `Cc1oncc1C(=O)Nc1ccc(C(F)(F)F)cc1` the “activity change, negative = inhibition” value was -12.2% (inactive). For `Cc1[nH]c(=O)c(C#N)cc1-c1ccc2nccn2c1`, the “activity change, negative = inhibition” value was 9.16% (inactive). With `Nc1nc2c(ncn2COCCO)c(=O)[nH]1` the “activity change, negative = inhibition” value was 9.54% (inactive).
